The target of experiment [1] is Androgen receptor (Homo sapiens) (UniProt P10275). Put plainly: qHTS assay to identify small molecule antagonists of the androgen receptor (AR) signaling pathway using the MDA cell line in the presence of 0.5 nM R1881 (AID 1259243). Note: nearly all actives have a fitted effect of over 50% in size. Note: potency is the fitted concentration of half-maximal effect. The method, boiled down: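 With R1881 held at 0.5 nM (final), compound effects on MMTV-luciferase expression in MDA-kb2 cells were scored by luminescence after a 16 hr, 37C incubation.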

Experiment [2] has as its target Estrogen receptor (Homo sapiens) (UniProt P03372). Put plainly: qHTS assay to identify small molecule antagonists of the estrogen receptor alpha (ER-alpha) signaling pathway using the BG1 cell line in the presence of 0.1 nM 17-beta-estradiol (AID 1259244). Note: nearly all actives have a fitted effect of over 50% in size. Note: potency is the fitted concentration of half-maximal effect. The method, boiled down: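 Compounds were tested against 0.1 nM (final) 17beta-estradiol in VM7Luc4E2 cells, which express full-length ER-alpha and an ERE-luciferase reporter; luminescence was recorded following 22 h exposure.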

Experiment [3] can be described thus: qHTS assay to identify small molecule HDAC inhibitors (AID 1259364).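 Note: wild-type HCT-116 cells with endogenous class I/II HDAC activity; top concentration of the series differs between compounds; nearly all actives have a fitted effect of over 45% in size.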 The method, boiled down: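 Screening used wild-type human colon HCT-116 cells incubated overnight, dosed with compounds for 2 hours, and assayed with a homogeneous luminogenic HDAC I/II reagent for 30 minutes at room temperature.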
The nature of experiment [4]: qHTS assay to identify small molecule HDAC inhibitors - cell viability counter screen (AID 1259365). Note: series mostly up to about 92 µM; nearly all actives have a fitted effect of over 50% in size. The method, boiled down:
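Cytotoxicity was gauged in wild-type HCT-116 cells after a brief 2hr treatment with DMSO-dissolved compounds at 37C and 5% CO2, using CellTiter-Glo luminescence developed for 30min at room temperature.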
On the technique in general: qHTS replaces the single test concentration by a dilution series.

Experiment [5] can be described thus: qHTS assay to identify small molecule agonists of the sonic hedgehog signaling (Shh) pathway - cell viability counter screen (AID 1259366). Note: nearly all actives have a fitted effect of over 50% in size. Note: potency is the fitted concentration of half-maximal effect. The method, boiled down:
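Stable Gli1-Luc NIH/3T3 clone, 2,000 cells/well. Compound exposure 24hr at 37C. Read-out: CellTiter-Fluor fluorescence.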

Experiment [6] can be described thus: qHTS assay to identify small molecule antagonists of the sonic hedgehog signaling (Shh) pathway - cell viability counter screen (AID 1259367). Note: nearly all actives have a fitted effect of over 55% in size. Note: potency is the fitted concentration of half-maximal effect. The method, boiled down:
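Cytotoxicity was assessed in parallel with Shh reporter activity by measuring live-cell protease fluorescence (CellTiter-Fluor) in NIH/3T3 cells stably carrying Gli1-Luc, treated with compound under conditioned medium stimulation for 23 hr plus 1 hr reagent incubation.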

Experiment [7] in a line: qHTS assay to identify small molecule agonists of the sonic hedgehog signaling (Shh) pathway (AID 1259368; calls by dose curve;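 note: NIH/3T3-derived 3T3Gli1-Luc cells carrying a stable Gli1-driven firefly luciferase reporter; series mostly up to about 92 µM; nearly all actives have a fitted effect of over 15% in size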). The method, boiled down:
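Hedgehog pathway agonism scored by increased firefly luciferase luminescence in 3T3Gli1-Luc cells treated 24 hr at 37 C; detection used a 30 min room-temperature reagent incubation.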

Experiment [8] can be described thus: qHTS assay to identify small molecule antagonists of the sonic hedgehog signaling (Shh) pathway (AID 1259369; calls by dose curve; note: nearly all actives have a fitted effect of over 45% in size; note: potency is the fitted concentration of half-maximal effect). The method in brief:
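NIH/3T3 stable Gli1-Luc clone, 2,000 cells/well, 4hr settle; cpd + conditioned medium 24hr; Luc reagent 30min RT; luminescence.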

Experiment [9] has as its target Estrogen receptor beta (Homo sapiens) (UniProt Q92731). Briefly: qHTS assay to identify small molecule agonists of the estrogen receptor beta (ER-beta) signaling pathway (AID 1259377; active = well fitted activation curve with a large enough effect in the signal ratio in the repeat runs, not every such curve was filed as active; the % refers to the signal ratio). The method, boiled down:
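Measured by fluorescence intensity from a B/G FRET beta-lactamase substrate (2 h, room temperature) in ER-beta-UAS-bla HEK293T cells treated with DMSO-dissolved compounds for 16 hr at 37C and 5% CO2.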

Experiment [10] is described as follows: qHTS assay to identify small molecule agonists of the androgen receptor (AR) signaling pathway in the presence of an antagonist - cell viability counter screen (AID 1259379). Note: nearly all actives have a fitted effect of over 25% in size. Note: potency is the fitted concentration of half-maximal effect. The method, boiled down:
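MDA-kb2 viability measured by CellTiter-Fluor fluorescence in the same wells as the luciferase signal; nilutamide 3.0uM final; 15-point compound titration; 16 hr at 37C.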

Experiment [11] can be described thus: qHTS assay to identify small molecule agonists of the estrogen receptor beta (ER-beta) signaling pathway - cell viability counter screen (AID 1259380). Note: nearly all actives have a fitted effect of over 30% in size. Note: potency is the fitted concentration of half-maximal effect. The method in brief: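 Measured: luminescence from CellTiter-Glo after 30 min at room temperature, added to wells already read for the LiveBLAzer FRET reporter (2 hr substrate); ER-beta-UAS-bla HEK293T cells had 16 hr compound treatment at 37C, 5% CO2.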

Experiment [12] deals with Androgen receptor (Homo sapiens) (UniProt P10275). Briefly: qHTS assay to identify small molecule agonists of the androgen receptor (AR) signaling pathway in the presence of an antagonist (AID 1259381; calls by dose curve; note: nearly all actives have a fitted effect of over 15% in size). The method in brief: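 Luminescent ONE-Glo read, 30min at room temperature, follows 16hr compound exposure (15 concentrations) of MDA-kb2 cells at 37C, 0% CO2, with nilutamide added at 3.0uM final.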

Experiment [13] in a line: qHTS assay to identify small molecule antagonists of the estrogen receptor beta (ER-beta) signaling pathway - cell viability counter screen (AID 1259382). Note: nearly all actives have a fitted effect of over 55% in size. Note: potency is the fitted concentration of half-maximal effect. The method in brief: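 Readout: luminescence, CellTiter-Glo, same wells as bla assay. System: ER-beta-UAS-bla GripTite HEK293T, 2% charcoal-stripped FBS. Exposure: compounds plus 1nM 17-beta-estradiol, 16 hr, 37C.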

Experiment [14] deals with Estrogen receptor (Homo sapiens) (UniProt P03372). Put plainly: qHTS assay to identify small molecule agonists of the estrogen receptor alpha (ER-alpha) signaling pathway in the presence of an antagonist (AID 1259383; calls by dose curve; note: top concentration of the series differs between compounds; nearly all actives have a fitted effect of over 15% in size). The method in brief:
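Quantitative HTS confirmation: compounds titrated at 15 concentrations onto estrogen-deprived VM7Luc4E2 cells carrying a four-ERE luciferase construct, with ICI-182,780 present at 10.0nM final. Signal is luminescence after 22hr exposure.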

Experiment [15] can be described thus: qHTS assay to identify small molecule agonists or antagonists of the thyroid stimulating hormone receptor (TSHR) signaling pathway - wild type cell line counter screen (AID 1259384; calls by dose curve). The method, boiled down:
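Wild-type HEK293 cells were plated 18 h at 37 C/5% CO2, pin-dosed with compound plus Ro20-1724 medium, held 30 min at room temperature, then given cAMP-d2 and anti-cAMP-cryptate; fluorescence was read after 1 h. Fifteen concentrations, triplicate.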

In experiment [16] the target is Thyrotropin receptor (Homo sapiens) (UniProt P16473). Briefly: qHTS assay to identify small molecule antagonists of the thyroid stimulating hormone receptor (TSHR) signaling pathway (AID 1259385; calls by dose curve; note: nearly all actives have a fitted effect of over 20% in size; note: potency is the fitted concentration of half-maximal effect). The method in brief:
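TSHR-HEK293 cells were plated and held 18 h at 37C/5% CO2, then given compound plus Ro20-1724 and stimulated with TSH at 1.5 ng/mL final. After 30 min at room temperature, cAMP was detected with cAMP-d2/anti-cAMP-cryptate (1 h) by fluorescence.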

A short description of experiment [17]: qHTS assay to identify small molecule agonists of the estrogen receptor alpha (ER-alpha) signaling pathway in the presence of an antagonist - cell viability counter screen (AID 1259386).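 Note: cells exposed to compounds for 22 h at 37 °C before the viability read; nearly all actives have a fitted effect of over 30% in size.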 Note: potency is the fitted concentration of half-maximal effect. The method, boiled down: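 The test measures whether compounds kill ER-alpha reporter cells (VM7Luc4E2) under antagonist co-treatment (ICI-182,780, 10.0nM). Fluorescence from CellTiter-Fluor is read after a 22hr exposure.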

The target of experiment [18] is Progesterone receptor (Homo sapiens) (UniProt P06401). Put plainly: qHTS assay to identify small molecule agonists of the progesterone receptor (PR) signaling pathway (AID 1346784; calls by dose curve; note: nearly all actives have a fitted effect of over 30% in size). The method, boiled down: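 The screen uses PR-UAS-bla HEK 293T cells in charcoal-stripped serum (2%). Compounds are applied for 16 hr at 37C after a 6 hr pre-incubation, and reporter activity is detected with a FRET beta-lactamase substrate after 2 hr at room temperature.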

In experiment [19] the target is Estrogen receptor beta (Homo sapiens) (UniProt Q92731). Put plainly: qHTS assay to identify small molecule antagonists of the estrogen receptor beta (ER-beta) signaling pathway (AID 1259378; active = well fitted inhibition curve with a large enough effect in the signal ratio in the repeat runs, not every such curve was filed as active; the % refers to the signal ratio). The method in brief:
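ER-beta-UAS-bla HEK293T (GripTite) cells in 2% charcoal-stripped FBS medium were preincubated 6 hr at 37C, dosed with compound, then stimulated with 1 nM E2 (final) for 16 hr; beta-lactamase reporter read by B/G FRET fluorescence after 2 hr substrate loading.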

The nature of experiment [20]: qHTS assay to identify small molecule phospholipidosis (PLD) inducers (AID 1259344; active = well fitted curve in the direction sought with a large enough effect; an effect the other way counts as inactive or inconclusive). The method in brief:
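Cells (HepG2, 900 per well) attach for 4 h, receive LipidTOX Red and compound together, incubate 24 h at 37 C, are fixed 30 min with paraformaldehyde/Hoechst, then imaged at one site per well.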

Values joined by “and” are separate entries in the source; they are usually repeats but may differ in a detail not shown here. Equal entries are not always repeated. Results filed as inconclusive are left out. The source holds several records for some structures; these can differ, active in one and inactive in another. Active and inactive are the calls of the source. Unless noted, calls come from the whole dose curve; as a rule, active = well fitted curve in the direction sought with a large enough effect in the repeat runs; inconclusive = weak or mixed curves; inactive = no such curve, though single readings can be large; an effect the other way counts as inactive or inconclusive.

Sequence of Estrogen receptor (Homo sapiens) (P03372 whole entry, looked up): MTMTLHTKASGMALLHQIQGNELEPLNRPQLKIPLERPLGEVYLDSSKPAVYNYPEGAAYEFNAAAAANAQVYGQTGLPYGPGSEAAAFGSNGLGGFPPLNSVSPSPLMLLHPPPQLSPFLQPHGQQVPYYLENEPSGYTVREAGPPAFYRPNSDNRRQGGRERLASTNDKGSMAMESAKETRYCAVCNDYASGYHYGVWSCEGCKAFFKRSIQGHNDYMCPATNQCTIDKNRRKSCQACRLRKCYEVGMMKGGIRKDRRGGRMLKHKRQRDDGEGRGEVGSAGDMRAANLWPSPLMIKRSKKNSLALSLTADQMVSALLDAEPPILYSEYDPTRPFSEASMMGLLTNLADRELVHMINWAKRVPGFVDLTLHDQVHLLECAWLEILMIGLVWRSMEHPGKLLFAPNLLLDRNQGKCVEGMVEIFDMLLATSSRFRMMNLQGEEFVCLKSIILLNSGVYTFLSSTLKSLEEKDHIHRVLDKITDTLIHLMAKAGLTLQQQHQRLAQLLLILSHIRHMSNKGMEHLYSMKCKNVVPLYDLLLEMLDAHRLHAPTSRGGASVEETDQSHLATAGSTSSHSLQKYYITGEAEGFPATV
Sequence of Androgen receptor (Homo sapiens) (P10275 whole entry, looked up): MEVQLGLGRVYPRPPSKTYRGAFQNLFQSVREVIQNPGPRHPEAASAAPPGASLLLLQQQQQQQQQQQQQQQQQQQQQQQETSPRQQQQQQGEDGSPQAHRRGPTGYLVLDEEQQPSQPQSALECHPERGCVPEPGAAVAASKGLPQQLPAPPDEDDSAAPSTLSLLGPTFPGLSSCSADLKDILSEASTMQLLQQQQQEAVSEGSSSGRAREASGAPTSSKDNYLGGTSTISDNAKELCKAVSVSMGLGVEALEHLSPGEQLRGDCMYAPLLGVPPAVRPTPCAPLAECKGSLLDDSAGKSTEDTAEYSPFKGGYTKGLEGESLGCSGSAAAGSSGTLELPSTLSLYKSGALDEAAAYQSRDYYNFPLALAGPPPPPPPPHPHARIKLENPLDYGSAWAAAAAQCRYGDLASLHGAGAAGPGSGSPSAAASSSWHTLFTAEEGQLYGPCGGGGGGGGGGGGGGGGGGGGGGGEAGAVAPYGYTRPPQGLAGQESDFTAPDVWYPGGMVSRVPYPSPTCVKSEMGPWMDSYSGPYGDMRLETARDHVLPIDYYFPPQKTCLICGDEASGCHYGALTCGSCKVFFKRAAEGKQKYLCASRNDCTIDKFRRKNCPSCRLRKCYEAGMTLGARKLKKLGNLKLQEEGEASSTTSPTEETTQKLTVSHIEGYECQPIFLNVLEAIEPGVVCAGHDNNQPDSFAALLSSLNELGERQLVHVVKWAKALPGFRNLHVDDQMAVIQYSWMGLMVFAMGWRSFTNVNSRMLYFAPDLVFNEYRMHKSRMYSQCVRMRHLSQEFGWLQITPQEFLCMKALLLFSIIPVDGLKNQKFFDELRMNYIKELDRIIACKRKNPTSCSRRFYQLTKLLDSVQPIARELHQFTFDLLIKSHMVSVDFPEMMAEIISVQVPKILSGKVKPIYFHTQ
Sequence of Estrogen receptor beta (Homo sapiens) (Q92731 whole entry, looked up): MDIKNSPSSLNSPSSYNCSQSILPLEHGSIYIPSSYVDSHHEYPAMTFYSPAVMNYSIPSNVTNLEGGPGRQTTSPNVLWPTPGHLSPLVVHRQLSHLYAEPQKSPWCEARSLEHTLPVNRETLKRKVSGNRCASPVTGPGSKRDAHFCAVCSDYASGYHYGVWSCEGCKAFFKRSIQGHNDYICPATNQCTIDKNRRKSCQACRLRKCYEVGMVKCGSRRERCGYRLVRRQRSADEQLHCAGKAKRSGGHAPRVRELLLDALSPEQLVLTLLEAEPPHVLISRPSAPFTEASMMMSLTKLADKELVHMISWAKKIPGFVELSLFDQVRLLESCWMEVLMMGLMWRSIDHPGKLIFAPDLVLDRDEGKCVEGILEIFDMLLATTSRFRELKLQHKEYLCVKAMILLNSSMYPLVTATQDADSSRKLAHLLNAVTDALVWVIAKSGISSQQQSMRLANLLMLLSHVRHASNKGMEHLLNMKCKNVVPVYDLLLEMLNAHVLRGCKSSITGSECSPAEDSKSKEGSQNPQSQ
Sequence of Progesterone receptor (Homo sapiens) (P06401 whole entry, looked up): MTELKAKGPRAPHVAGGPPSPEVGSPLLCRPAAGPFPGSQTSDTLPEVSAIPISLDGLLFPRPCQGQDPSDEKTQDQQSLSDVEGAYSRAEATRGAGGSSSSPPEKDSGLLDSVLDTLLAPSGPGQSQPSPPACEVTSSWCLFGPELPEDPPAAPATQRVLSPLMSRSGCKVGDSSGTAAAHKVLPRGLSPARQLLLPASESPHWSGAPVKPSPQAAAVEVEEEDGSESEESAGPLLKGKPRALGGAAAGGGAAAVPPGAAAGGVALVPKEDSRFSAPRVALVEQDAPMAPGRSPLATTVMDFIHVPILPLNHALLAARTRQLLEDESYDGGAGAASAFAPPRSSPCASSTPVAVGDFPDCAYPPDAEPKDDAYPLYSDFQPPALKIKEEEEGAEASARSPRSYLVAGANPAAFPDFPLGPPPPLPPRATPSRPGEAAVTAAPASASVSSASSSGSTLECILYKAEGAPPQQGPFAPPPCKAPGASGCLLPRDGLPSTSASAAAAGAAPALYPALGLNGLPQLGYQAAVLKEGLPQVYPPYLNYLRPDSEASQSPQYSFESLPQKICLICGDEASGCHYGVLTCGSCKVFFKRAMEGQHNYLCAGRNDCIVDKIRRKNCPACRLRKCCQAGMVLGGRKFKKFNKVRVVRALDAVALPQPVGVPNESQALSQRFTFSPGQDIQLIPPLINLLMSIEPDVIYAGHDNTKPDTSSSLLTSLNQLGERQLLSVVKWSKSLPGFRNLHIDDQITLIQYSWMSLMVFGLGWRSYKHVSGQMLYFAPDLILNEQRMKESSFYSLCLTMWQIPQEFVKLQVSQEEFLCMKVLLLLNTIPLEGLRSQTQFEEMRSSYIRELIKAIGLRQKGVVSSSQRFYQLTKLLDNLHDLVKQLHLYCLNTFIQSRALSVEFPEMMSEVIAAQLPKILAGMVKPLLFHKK
Sequence of Thyrotropin receptor (Homo sapiens) (P16473 whole entry, looked up): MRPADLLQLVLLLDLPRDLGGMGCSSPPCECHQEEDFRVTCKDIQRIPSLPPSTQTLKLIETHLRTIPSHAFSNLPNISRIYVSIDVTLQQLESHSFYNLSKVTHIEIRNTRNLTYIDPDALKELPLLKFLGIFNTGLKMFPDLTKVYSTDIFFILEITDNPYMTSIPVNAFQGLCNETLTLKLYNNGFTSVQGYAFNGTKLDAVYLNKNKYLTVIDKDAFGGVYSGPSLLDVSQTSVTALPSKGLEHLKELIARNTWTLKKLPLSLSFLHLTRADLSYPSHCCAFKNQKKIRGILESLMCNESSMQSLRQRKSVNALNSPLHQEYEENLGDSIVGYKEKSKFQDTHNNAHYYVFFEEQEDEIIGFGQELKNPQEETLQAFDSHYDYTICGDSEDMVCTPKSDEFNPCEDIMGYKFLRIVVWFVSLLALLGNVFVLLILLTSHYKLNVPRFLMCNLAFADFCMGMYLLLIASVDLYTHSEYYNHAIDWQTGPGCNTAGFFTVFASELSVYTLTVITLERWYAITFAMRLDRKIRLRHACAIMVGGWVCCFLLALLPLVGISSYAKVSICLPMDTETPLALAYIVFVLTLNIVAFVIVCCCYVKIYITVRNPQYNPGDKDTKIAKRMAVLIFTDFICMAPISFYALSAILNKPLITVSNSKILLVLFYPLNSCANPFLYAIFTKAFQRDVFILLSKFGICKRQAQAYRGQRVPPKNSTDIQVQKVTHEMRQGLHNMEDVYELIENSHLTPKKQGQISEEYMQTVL

In the case of `CC1COC(=O)O1` (configuration not stated), the Potency result in experiment [1], in experiment [2], in experiment [3], in experiment [4], in [5] and in experiment [6] was “inactive” in each case. Further, the Potency result in [7], in experiment [8], in experiment [10], in experiment [11], in experiment [12] and in [13] was “inactive” in each case. Also, the Potency entry in experiment [14], in experiment [15], in experiment [16], in experiment [17] and in experiment [18] was “inactive” each time. For the same compound, the compound was classed as inactive in experiment [9].

For the compound `CC(C)CCOCc1ccccc1`, the Potency entry in [1], in [2], in experiment [4], in experiment [5], in experiment [6] and in experiment [7] was “inactive” throughout. Further, the Potency result in experiment [8], in [19], in experiment [10], in experiment [11], in [12] and in experiment [13] was “inactive” each time. In addition, the Potency result in [14], in experiment [15], in [16], in experiment [17] and in experiment [18] was “inactive” in each case. Besides, the result in [9] was inactive.

With `Cc1c(O)cccc1C(=O)N[C@@H](CSc1ccccc1)[C@H](O)CN1C[C@H]2CCCC[C@H]2C[C@H]1C(=O)NC(C)(C)C`, the Potency in experiment [1] was 18.8 µM (active); in [5], 1.5 µM (active) and 1.88 µM (active); in experiment [6], 2.37 µM (active) and 3.76 µM (active); in experiment [8] it was 8.41 µM (active) and 29.8 µM (active); in experiment [11], 23.7 µM (active) and 18.8 µM (active); in [13] it was 16.8 µM (active) and 23.7 µM (active). In addition, the Potency entry in [20], in [4], in experiment [7], in experiment [12], in experiment [15] and in experiment [16] was “inactive” in each case. For the same compound, the Potency result in experiment [18] is “inactive”.

For the compound `Cc1ccc(S(=O)(=O)Oc2ccc(N=Nc3ccc(-c4ccc(N=Nc5c(O)ccc6cc(S(=O)(=O)O)cc(S(=O)(=O)O)c56)c(C)c4)cc3C)cc2)cc1`, the Potency was 17.3 µM (active) and 20 µM (active) in experiment [1]; 24.4 µM (active) and 20 µM (active) in [6]; 24.4 µM (active) and 17.8 µM (active) in [10]; 61.4 µM (active) in [16]; 27.4 µM (active) and 11.2 µM (active) in experiment [17]. In addition, the Potency result in experiment [3], in [7], in experiment [8], in experiment [19], in [11] and in experiment [12] was “inactive” in each case. Also, the Potency result in experiment [13], in [15] and in experiment [18] was “inactive” each time. For the same compound, the outcome in [9] was inactive.

On to `CCCCCCCCCCCCc1ccccc1O`, for which the Potency is 30.2 µM (active) and 24.3 µM (active) in experiment [1]; “inactive and 61.1 µM (active)” in experiment [2]; 60.3 µM (active) and 61.1 µM (active) in experiment [5]; 60.3 µM (active) and 61.1 µM (active) in experiment [6]; 67.7 µM (active) and 34.4 µM (active) in experiment [8]; 61.1 µM (active) in [10]. Moreover, the Potency in [11] was 30.2 µM (active) and 27.3 µM (active); in experiment [13] it was 47.9 µM (active) and 43.3 µM (active); in [17], 68.6 µM (active). Moreover, the Potency result in [3], in [4], in experiment [7] and in experiment [12] was “inactive” in each case.

For `OCC(CO)N[C@H]1C[C@](O)(CO)[C@@H](O)[C@H](O)[C@H]1O`, the Potency entry in experiment [1], in experiment [2], in [20], in [3], in experiment [4] and in experiment [5] was “inactive” in each case. In addition, the Potency result in [6], in experiment [7], in experiment [8], in experiment [19], in experiment [10] and in [11] was “inactive” throughout. Further, the Potency result in experiment [12], in experiment [13], in [14], in experiment [15], in [16] and in [17] was “inactive” in each case. Besides, in experiment [18], the Potency entry is “inactive”. Moreover, in [9], the result was inactive.

Source of the values: PubChem BioAssay (Tox21).
